Compounds with a hit are over-represented: about 2.8% of the library has one in this group of screens.
HIF act – HIF pathway transcriptional activation. activation, % at 7.5 µM (by protocol). 0.32% of 300,000 active. U2OS HRE-luciferase reporter, luminescence; normalized: DMSO 0%, desferrioxamine 100%. AID 1910;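 active = mean activation of at least 10% of the iron chelator positive control signal, with at least half of replicates also reaching 10%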
Platelet DG rel – modulates dense granule release in human platelets. inhibition, %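 (compounds screened at 7.5 µM in platelet-rich plasma)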. human platelet-rich plasma, SFLLRN dense granule ATP release, luminescence. 0.22% of 300,000 active;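 active = mean replicate score, as percent of positive control, at or above 50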
AHR activator – human AHR activation | activation, % at 5 µM | 2.5% of 320,000 active | AHR-responsive luciferase reporter cells, luminescence | P35869; in the data active = activation above about 47%;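 also: 0% = vehicle wells and 100% = reference agonist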
Target sequence (P35869 whole entry, looked up): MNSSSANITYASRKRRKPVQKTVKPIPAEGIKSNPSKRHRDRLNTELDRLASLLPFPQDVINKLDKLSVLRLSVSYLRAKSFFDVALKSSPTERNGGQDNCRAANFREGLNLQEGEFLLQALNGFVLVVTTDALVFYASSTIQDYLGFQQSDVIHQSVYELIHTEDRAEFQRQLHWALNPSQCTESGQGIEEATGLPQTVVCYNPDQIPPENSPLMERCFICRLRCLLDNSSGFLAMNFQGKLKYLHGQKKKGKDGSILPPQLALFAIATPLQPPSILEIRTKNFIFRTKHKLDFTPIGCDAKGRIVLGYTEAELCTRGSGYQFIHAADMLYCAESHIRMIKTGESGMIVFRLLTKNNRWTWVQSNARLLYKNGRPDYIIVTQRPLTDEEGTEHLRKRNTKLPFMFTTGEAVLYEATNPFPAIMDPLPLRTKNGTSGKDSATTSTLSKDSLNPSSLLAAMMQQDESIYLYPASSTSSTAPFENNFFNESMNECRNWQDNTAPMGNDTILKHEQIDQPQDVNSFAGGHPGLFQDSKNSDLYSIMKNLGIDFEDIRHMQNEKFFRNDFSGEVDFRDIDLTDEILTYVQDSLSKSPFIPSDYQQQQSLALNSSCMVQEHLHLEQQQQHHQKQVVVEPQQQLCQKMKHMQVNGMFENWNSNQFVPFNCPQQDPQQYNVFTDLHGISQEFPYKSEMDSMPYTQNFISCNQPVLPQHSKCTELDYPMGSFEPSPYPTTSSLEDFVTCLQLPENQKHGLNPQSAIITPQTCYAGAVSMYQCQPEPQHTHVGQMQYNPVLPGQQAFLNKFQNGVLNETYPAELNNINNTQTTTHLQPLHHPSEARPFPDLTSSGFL
pCIP destab – lowers stability of the mouse p/CIP coactivator protein; Q05BA5; F442A p/CIP-EGFP cells, EGFP fluorescence, 16 h; decrease of EGFP signal, % at 10 µM; 0.01% of 290,000 active;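 active = EGFP signal decrease of at least 30% at 10 µM or well 3 SD below plate mean, unless failing retest; inactive = the rest, including hits failing retest or dose response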
PolyA inh – blocks polyadenylation in yeast reporter cells | S. cerevisiae SKY197-pL101 polyadenylation reporter, beta-gal luminescence; efflux-impaired pdr1/pdr3 knockout yeast; score 100 = 6 SD above DMSO | activity score, % at 12 µM | 0.02% of 300,000 active;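 active = lowest replicate activity score at least 50, where 100 means six control SD above control mean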;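 also: yeast exposed to compound for 9 h at 30 °C; higher score means more reporter readthrough which indicates perturbed polyadenylation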
AHR act confirm – confirmation of human aryl hydrocarbon receptor activators. shares compounds with AHR activator. human cells, AHR-responsive luciferase reporter, luminescence. activation, % at 9 µM. 87% of 2,300 active; in the data active = activation above about 49%;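 also: HepG2 hepatoma cells carrying a DRE-driven firefly luciferase reporter; 0% = vehicle wells and 100% = reference agonist wells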
PXR counter – activates human PXR in AHR activator counter-screen | cell-based PXR reporter, luciferase luminescence | shares compounds with AHR activator | 88% of 2,300 active | activation, % at 11.6 µM; in the data active = activation above about 11%;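 also: human hepatoma DPX-2 cells expressing full-length human PXR; 0% = DMSO and 100% = reference agonist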
* hit, by the source's call; . = no result given.

SMILES	HIF act	Platelet DG rel	AHR activator	pCIP destab	PolyA inh	AHR act confirm	PXR counter
CCOC(=O)c1c(C)[nH]c(C(=O)NCCc2ccc(OC)c(OC)c2)c1C	0	-6	20	-16	-2	.	.
Cc1nc2cc(Nc3ccncc3)ccc2s1	0	56*	25	-8	-8	.	.
ClC(Cl)(Cl)c1nc2ccccc2n2nncc12	-1	-17	23	-17	7	.	.
S=c1[nH]c(-c2ccccc2)cn1/N=C/c1ccncc1	2	10	88*	-1	-4	135*	8
Cc1ccc(-c2nc3cccnc3s2)cc1NS(=O)(=O)c1ccc2c(c1)OCCO2	1	7	105*	3	16	73*	104*
O=[N+]([O-])c1cc([N+](=O)[O-])c(Oc2cc(F)ccc2F)cc1NN1CCCCC1	0	-5	-1	2	-6	.	.
COc1ccccc1NC(=S)NNC(=O)c1nn(C)cc1Cl	0	1	4	-2	-14	.	.
Nc1nc2ccc(C(=O)Nc3ccc(N4CCOCC4)cc3)cc2s1	.	.	7	.	.	.	.
O=C(Nc1ccc(F)cc1)c1oc2ccccc2c1NC(=O)C1CC1	0	-22	127*	6	-5	0	33*
O=C(NC(=S)Nc1cccc(F)c1)c1cccc([N+](=O)[O-])c1	-30	-5	96*	3	-11	40	30*
CCOc1cc(C(=O)NC(C)CCc2ccccc2)cc(OCC)c1OCC (stereo unspecified)	0	1	-2	-12	4	.	.
COC(=O)Nc1ccc(S(=O)(=O)NC2CCCCC2)cc1	0	-1	1	-13	11	.	.
Cc1ccc(CNC(=O)C2CCC(=O)N(CC3CCCCC3)C2)o1 (stereo unspecified)	0	-5	2	-9	-8	.	.
C/C(=N/NC(=S)Nc1cccc(C)c1)c1cccc([N+](=O)[O-])c1	0	3	106*	-2	-7	83*	100*
COCCn1c(SCC(=O)Nc2cccc(NC(C)=O)c2)nc2c([nH]c3ccccc32)c1=O	0	18	108*	-5	-5	91*	39*
COc1cccc(/C=N/Nc2nc(-c3cccnc3)nc3ccccc23)c1	1	42	93*	0	3	54*	18*
CCOCC(=O)Nc1cccc(-c2nc3cccnc3s2)c1C	1	-2	88*	-5	0	107*	.
C(=N\Nc1ncnc2sc3c(c12)CCC3)/c1ccncc1	0	5	81*	-1	-4	124*	29*
COc1ccc(S(=O)(=O)Nc2cc3c4c(c2)CCN4C(=O)CC3)cc1C	-2	4	16	.	1	.	.
O=C(c1ccco1)[C@@H]1[C@@H]2C(=O)N(c3ccccc3)C(=O)[C@@H]2C2c3ccccc3C=CN21 (stereo partly specified)	0	-3	33	-10	-23	.	.
O=C(c1cccc(S(=O)(=O)N2CCc3ccccc32)c1)N1CCN(c2ccccn2)CC1	-3	-5	80*	4	-3	93*	200*
[O-]/[N+](=C\c1ccccc1)c1ccc(Br)cc1	.	.	88*	.	.	114*	14*
CCN1C(=NCC(C)C)N[C@@H](c2cccc(F)c2)C(C(=O)OC)=C1C	0	-3	-1	0	10	.	.
CCOC(=O)c1nn(-c2ccc(Cl)cc2)c(C)cc1=O	0	-1	3	4	2	.	.
COc1ccc2nc(NC(C)=O)sc2c1	0	-2	6	2	7	.	.
SMILES	HIF act	Platelet DG rel	AHR activator	pCIP destab	PolyA inh	AHR act confirm	PXR counter
O=C(COc1ccccc1)Nc1ccc(Cl)cc1Cl	4	1	-1	7	-9	.	.
Cc1cc(N)n2ncc(-c3ccc(Cl)cc3)c2n1	3	5	69*	11	-12	.	.
CC(=O)C1=C(O)C(=O)N(c2nccs2)C1c1ccc(Br)cc1 (stereo unspecified)	0	8	171*	1	0	43	9
COc1ccccc1NC(=O)c1ccc2nc(C)c(C)nc2c1	0	-6	9	-14	1	.	.
Cc1nc(C)c(C(=O)N/N=C/c2cn(C)c3ccccc23)s1	2	2	97*	-7	7	63*	23*
CCOc1cccc(/C=N/Nc2ccc(S(=O)(=O)N(CC)CC)cn2)c1O	9.8*	-7	11	5	-21	.	.
CCOc1ccc(NC(=O)c2cnc3scc(C)n3c2=O)cc1	1	21	90*	-4	0	129*	22*
Cc1cccc(NC2=C(NCCO)C(=O)c3ccccc3C2=O)c1	3	-11	113*	2	1	77*	65*
CCCC1=C(C(=O)OCC)C(c2ccc(N(C)C)cc2)n2ncnc2N1 (stereo unspecified)	0	8	4	-7	9	.	.
O=C(O)c1ccccc1C(=O)NCCc1ccc(Cl)cc1	0	-3	97*	-2	5	64*	10*
Cn1c2ccccc2c2nnc(SCC(N)=O)nc21	-8	-1	14	-4	3	.	.
O=C(O)c1ccc(-c2nc(-c3ccccc3)c(-c3cccs3)[nH]2)cc1	0	-15	7	0	5	.	.
O=C(NC(=S)Nc1ccccc1O)c1ccccc1Cl	1	1	89*	-9	-9	128*	21*
Cc1c(/C=N/NC(N)=O)c2ccccn2c1C(=O)c1ccc(F)cc1	-1	2	90*	-20	-14	26	77*
CCN(CC)CC(=O)NCC1(c2ccccc2)CCCC1	-1	9	1	1	14	.	.
COc1ccccc1-n1c(SCC(=O)NCC2CCCO2)nc2c([nH]c3ccccc32)c1=O (stereo unspecified)	0	-17	90*	-7	19	127*	164*
Cc1nc(NCCc2ccccc2F)c(C#N)c(C)c1[N+](=O)[O-]	0	-6	52*	8	-2	.	.
CC(=O)c1c(N2CCOCC2)[nH]c(-c2ccccc2)nc1=S	0	8	136*	-15	-6	122*	75*
O=C(/C(=C\c1ccccc1)c1nc2ccccc2[nH]1)c1ccc(Cl)cc1	3	-9	80*	1	-65	16	117*
CCC(C)C(=O)Nc1nc(C)c(-c2csc(Nc3ccccc3OC)n2)s1 (stereo unspecified)	0	-6	110*	-2	15	85*	51*
Cc1cc(NC(=O)c2cccc(Oc3ccccc3)c2)n[nH]1	3	0	66*	8	13	.	.
Nc1ncnc(N)c1N=Nc1ccccc1	1	11	.	0	-15	.	.

Screening data as filed in PubChem BioAssay.
